# Bioassay records (PubChem)
# In the library only some 3% were active in any assay of this set; here they are far more common.
# PfHsp90 yeast 2 – reduces growth (ATP signal) of yeast expressing P. falciparum Hsp90 | S. cerevisiae expressing PfHsp90, BacTiter-Glo ATP, 48 h; yeast lacking PDR1 and PDR3 efflux regulators | inhibition, % at 9.4 µM | 0.32% of 310,000 active | AID 504621;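 active means every replicate shows inhibition above about 80%, whatever the replicate mean, limit read from the data; inconclusive means mean inhibition reaches the set limit but some replicate falls short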;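 further: 0% = DMSO neutral controls and 100% = 20 µM radicicol positive controls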
# Vif imaging – inhibitors of HIV Vif; inhibition, % at 7.49 µM; 0.35% of 340,000 active; HEK293T cells, Vif self-association by quenched fluorescence, imaging, 24 h; AID 602346; in the data active means inhibition above about 50%, passing the limit was not always enough; inconclusive means no clear call, values can overlap the other calls; inactive means below about 31%
# Wnt act – activators of Wnt/beta-catenin signaling; Wnt/beta-catenin reporter cell assay, activator, plate reader; activation, % at 9.35 µM; 1.2% of 300,000 active; AID 743398; in the data active means activation above about 30%, passing the limit was not always enough; inconclusive means no clear call, values can overlap the other calls;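 further: 0% = neutral control wells and 100% = positive control wells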
# MITF act – MITF TRPM1 promoter activation in melanoma cells; SK-MEL-5 TRPM1-promoter luciferase, 24 h; % of positive control, neutral wells = 0; activation, % at 12.5 µM; 0.75% of 300,000 active; AID 588334;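 active means mean activation of at least 80% with every replicate also reaching 80%; inconclusive means mean reaches 80% but some replicate falls short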;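 further: 0% = neutral control wells and 100% = parthenolide positive control wells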
# esBAF inh – inhibitors of esBAF chromatin remodeling in mouse ES cells; Bmi1-luciferase knock-in reporter, 24 h; 100% = twice the neutral-well signal; reporter increase, % at 12.5 µM; 2% of 350,000 active; in the data active means activation above about 40%; inconclusive means no clear call, values can overlap the other calls;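 further: 0% = median of the plate's neutral control wells and 100% = double that signal; a rise in the Bmi1 reporter signal indicates esBAF inhibition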
# Glyco luc inh – N-linked glycosylation inhibition. 0.23% of 360,000 active. AID 588692. D54 ERlucT glycosylation luciferase reporter, 24 h; percent of 100 nM tunicamycin response. reporter increase, % at 12.5 µM;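 active means mean luciferase reporter signal, scaled so untreated is 0 and the glycosylation-blocking control 100, at or above a set limit in every replicate; inconclusive means mean reaches the limit but not every replicate does; inactive means mean below the limit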;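 further: luciferase carries N-glycosylation sites so blocking glycosylation raises the light; 0% = median of neutral control wells and 100% = median of 100 nM tunicamycin wells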
# Active calls of the source: *; ? = inconclusive; / = not tested or not shown.
SMILES,PfHsp90 yeast 2,Vif imaging,Wnt act,MITF act,esBAF inh,Glyco luc inh
Cn1c(=O)c(C(=O)NCC2CCCO2)c(O)c2ccccc21 (stereo unspecified),14,3,39*,54,?,-1
C/C(=N\O)c1sc(-c2ccccc2)nc1C,-13,0,64*,36,/,-3
Cc1cccc(C)c1NC(=O)COc1ccc2c(C)c(Cc3ccccc3)c(=O)oc2c1C,3,53*,0,-11,/,0
O=C(CSc1nnc(-c2ccc(O)cc2)o1)Nc1ccccc1,-8,16,34*,45,18,-10
Cc1ccc(SCCC(=O)N2CCC(C(N)=O)CC2)cc1,9,-1,5,9,11,2
CCCCn1c(N)c(N(CCOC)C(=O)c2cnc(C)cn2)c(=O)[nH]c1=O,/,/,-5,1,-8,3
COC(=O)c1cc(NC(=O)Cn2nc(C)n3cccc3c2=O)cc(C(=O)OC)c1,5,1,-5,1,1,1
O=C(NN=C1C2CC3CC1CC(Cl)(C3)C2)c1ccccn1,/,-12,/,8,48*,0
COc1ccccc1CN1CC(C(=O)N(C)CCOc2ccccc2)CCC1=O (stereo unspecified),12,-1,1,3,-3,1
O=C(O)c1ccc(COc2ccc3c(c2)CCC3)cc1,-17,9,33*,25,/,-5
Cn1c(/C(C#N)=C(\O)c2ccc(Br)s2)nc2ccccc21,10,6,20,24,47*,2
O=C(Nc1ccccc1Cl)c1cc(C2CCCN(C(=O)OCCF)C2)on1 (stereo unspecified),/,8,14,/,?,-1
CC1(C)NC(=O)N(CC(=O)NNC(=O)c2ccccc2F)C1=O,8,12,7,/,18,1
O=C(Nc1ccccc1)c1ccccc1OCc1ccc(F)cc1,-11,-2,-2,1,-4,-1
N#Cc1ccc(-c2csc(-c3ccno3)n2)cc1,/,-3,-1,/,/,2
Nc1cc2c(cc1Br)-c1ccccc1C2=NO,-3,-20,34*,16,63*,-2
CC(C)CN1C(=O)C(=O)N(CC(=O)NCc2ccc3c(c2)OCO3)C1=O,-13,/,/,8,-5,1
COc1ccc(S(=O)(=O)NC2CC3CCC2C3)cc1Cl (stereo unspecified),141*,-10,-3,-2,0,0
Cc1cc(-n2c(SCC(=O)NCCC3=CCCCC3)nc3n[nH]c(C)c3c2=N)ccc1Cl,2,-5,-5,-55,-35,59*
COc1cccc(S(=O)(=O)Nc2ccc3c(c2)[C@H]2C[C@H](CC(=O)N(C)C)O[C@@H](CO)[C@H]2O3)c1,/,/,/,/,-3,/
Cn1cccc1/C=C1\CCC/C(=C\c2cccn2C)C1=O,/,24,71*,/,81*,-4
Cc1nc(SCc2ccc(Br)cc2)[nH]c(=O)c1C,-34,52*,12,1,/,4
COc1ccc(Cc2c(-c3ccc(F)cc3)nc3ccc(Cl)cn23)c(C)c1,/,/,-1,/,44*,-3
COC(=O)c1ccc(NC(=O)Nc2ccc(F)cc2F)cc1,2,-7,-4,50,79*,2
Cc1nc2cc(-c3cccc(F)c3)nn2c(N2CCN(C(=O)c3ccco3)CC2)c1C,11,-24,/,25,43*,-2
SMILES,PfHsp90 yeast 2,Vif imaging,Wnt act,MITF act,esBAF inh,Glyco luc inh
Cc1ccc(Sc2ccc(/C=C3/C(=O)NN(c4ccccc4)C3=O)o2)cc1,-16,-7,-1,6,/,8
COc1ccccc1-c1nc(SCc2ccccn2)n[nH]1,-5,-3,3,-3,60*,2
CCOC(=O)c1cnc(SCc2cccc(C)c2)nc1N,-31,-2,40*,61,/,-1
Cn1ccnc1SCC(=O)Nc1ccc(Oc2ccccc2)cc1,-23,-4,7,?,50*,-5
CNC(=O)c1c(Cl)cnn1-c1ccc(C)cc1,17,-1,12,56,/,-1
CCOc1cc(/C=C2\N=C3CCCCCN3C2=O)ccc1O,-23,2,-1,51,/,0
Nc1ccc(Oc2cc(N)cc(Oc3ccccc3)c2)cc1,7,170,?,87*,3,-3
